# Bioassay records from PubChem BioAssay.
# Shiga inhibitor = inhibitors of Shiga toxin in Vero cells. Vero cells, Shiga toxin protein synthesis inhibition reporter. 290,000 tested, 9.2% active. inhibition, % at 38.7 µM; in the data active means inhibition mostly above about 28%, no sharp cut-off; inactive means mostly below about 43%; further: 0% is about no effect
# Pf growth 48h = inhibits P. falciparum growth in the first generation, 48 h. P. falciparum luciferase growth in erythrocytes, 48 h. Potency, µM (titrated, usually from 28.7 µM), without a hit: top-dose activity change, negative = inhibition, most hits filed as inhibitors. 310,000 tested, 5.9% active; further: potency means the concentration at half of the fitted maximal effect; on the % scale 0 is the no-effect control and ±100 the full control effect
#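 First compound was added to culture medium, then infected red cells at 0.1% parasitemia and 2% hematocrit (final). After incubation at 37 C under 5% CO2, luciferase detection reagent was dispensed and light output recorded.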
# HCMV inh = human cytomegalovirus inhibition; AID 1259415; HFF cells, HCMV-luciferase reporter, 72 h; hits give low values; activity change, negative = inhibition, % at 57.5 µM; 410,000 tested, 4.5% active; in the data active means activity change below about -60%; inconclusive means no clear call, values can overlap the other calls; inactive means above about -39%; further: on the % scale 0 is the no-effect control and ±100 the full control effect
#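 Cell-based, HFFs, 1000 cells/well, 16 h 37C; cpds in DMSO + HCMV-luc, MOI 1 PFU/cell; 72 h 37C; OneGlo luminescence after 5 min RT; norm. to buffer vs Salinomycin 10uM.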
# Pf growth 96h = P. falciparum growth inhibition at 96 hours; P. falciparum luciferase reporter growth, 96 h; Potency, µM (series often up to 28.7 µM), for inactives: at the highest dose activity change, negative = inhibition, most hits filed as inhibitors; 320,000 tested, 6.9% active; AID 504834; further: potency means the concentration at half of the fitted maximal effect; on the % scale 0 is the no-effect control and ±100 the full control effect
#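 Compounds incubated with erythrocytes infected by luciferase-expressing P. falciparum (2% hematocrit, 0.05% parasitemia final) for 96 hours, 37 C in 5% CO2. Growth inhibition scored as decreased luciferase luminescence.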
# CHX counter = affects cycloheximide protein synthesis inhibition readout, counter-screen | max response, % | cell reporter, cycloheximide protein synthesis inhibition counterscreen | 300,000 tested, 12% active | AID 2314; in the data active means max response mostly above about 13%, no sharp cut-off; inactive means mostly below about 14%; further: read at 38.3 µM for the half of the compounds with a filed dose; 0% is about no effect
# Active calls of the source: *; ? = inconclusive; . = no result shown. Hits are enriched below; roughly 20% of the tested compounds scored in any of these assays. Unless noted, the call rests on the fitted dose curve; in most records, active means well fitted inhibition curve with a large enough effect; inconclusive means small, poorly fitted or top-dose-only effect, or another doubt; inactive means no such curve, though single readings can be large or run the other way.
SMILES,Shiga inhibitor,Pf growth 48h,HCMV inh,Pf growth 96h,CHX counter
O=C(Cc1ccccc1)NCC(=O)OCC(=O)c1ccc(F)cc1,5,9%,62,49%,-2
COc1ccccc1C(CC(=O)Nc1ccc(C)c(C)c1)c1ccc(OC(C)C)cc1 (stereo not drawn),-18,?,-61*,-18%,-2
COc1ccccc1CNC(=O)Cn1cccc1C(=O)c1ccccc1C,46*,4%,1,69%,43*
O=C(ONC1=NCCCCC1)c1c(F)cccc1F,-3,13µM*,-1,-50%,18*
c1ccc(-n2nc3c(ccc4cnnc43)[nH]2)cc1,83*,52%,117,-8%,43*
O=C(Nc1cccc(F)c1)Nc1ccccn1,61*,98%,71,.,49*
CNc1nc(N2CCc3ccccc32)ncc1F,105*,222%,95,.,39*
Cc1cc(/C=N/NC(=O)C(O)(c2ccccc2)c2ccccc2)c(C)n1-c1cccc(C(=O)O)c1,10,-7%,16,35%,10
CN(C)c1cc[n+](CC(=O)c2ccc(Br)cc2)cc1,31,?,-74*,?,-1
O=C(NC(Cc1ccccc1)C(=O)O)/C(=C\c1ccco1)NC(=O)c1ccccc1 (stereo not drawn),-10,40%,19,2.6µM*,-1
CCCN(C(=O)c1ccc2c(=O)n3c(nc2c1)CCCCC3)c1cccc(Cl)c1,.,.,-10,.,.
O=C(Cn1cnc2ccccc21)NCCCN1CCOCC1,25*,13%,27,.,24*
CC(C)Cn1c(N)c(C(=O)CSc2nc3ncc(Cl)cc3[nH]2)c(=O)n(C)c1=O,.,?,-14,10µM*,.
CC(=O)Nc1ccc(CN(C)c2c(C)nc3ccc(C(=O)NC4CCN(Cc5ccccc5)CC4)cn23)cc1,.,.,-97*,.,.
c1cc2c(cc1Nc1nc(-c3ccc4c(c3)OCO4)cs1)OCCO2,78*,-65%,17,-6%,64*
Cc1nc2c3ccccc3nc(NNC(=O)CCC(=O)N3CCCC(C)C3)n2n1 (stereo not drawn),2,0%,12,9.3µM*,12
CCC(C)n1c(SCC(=O)NC(=O)c2cccn2C)nc2ccccc2c1=O (stereo not drawn),-6,?,?,?,13
CCc1nc2c(OCCOc3ccc(F)cc3)cccn2c1N(C=O)Cc1ccc(OC)cc1,.,.,-37,.,.
Cc1cnc(C(=O)OC(C)C(=O)Nc2ccc3c(c2)OCCO3)cn1 (stereo not drawn),5,15%,55,63%,-1
Cc1cc(NC(=O)CSc2nc3cc4c(cc3c(=O)n2CCc2ccccc2)OCO4)no1,1,-17%,12,?,9.4*
CCN(CC)CCN(C(=O)c1ccc(C(C)=O)cc1)c1nc2ccc(Cl)cc2s1,39,?,-27,0%,21
COCCn1nnnc1C(c1cccs1)N1CCN(c2cc(C)ccc2C)CC1 (stereo not drawn),11,13µM*,-8,?,-1
CC(C)(C)c1ccc(NC(=O)c2cc(C3CCCN(S(=O)(=O)c4cccc5cccnc45)C3)on2)cc1 (stereo not drawn),.,.,-86*,.,.
Cc1ccccc1Nc1nc(N)nc(CSc2nc3ccccc3c(=O)n2CCCO)n1,22,7.4µM*,33,.,-2
Cc1nc2ccccn2c1C(=O)N/N=C/c1cc(C)n(-c2ccc(Br)cc2)c1C,29,?,?,?,16*
SMILES,Shiga inhibitor,Pf growth 48h,HCMV inh,Pf growth 96h,CHX counter
Clc1ccc(-n2nnc(-c3cccnc3)n2)cc1Cl,41*,80%,55,-4%,41*
O=C(CN1CCOCC1)Nc1cccc(C(=O)Nc2cccc(C(F)(F)F)c2)c1,0,?,20,0%,-2
COCCNC(=O)CSc1nc(-c2ccc(C)cc2)nc2c1c(=O)n(C)c(=O)n2C,.,.,-8,.,.
CN(CC(=O)NCC(c1ccco1)N1CCCCC1)S(=O)(=O)c1ccc(Cl)cc1 (stereo not drawn),.,8.3µM*,?,?,.
COc1cccc(-c2cc(NC=O)c3ncc(-c4ccc(C(C)=O)cc4)n3c2)c1,.,.,-64*,.,.
COc1cccc(-n2c(SCc3ccc(F)cc3)nc3c([nH]c4ccccc43)c2=O)c1,.,.,-22,.,.
Clc1cccc(N2Cc3cc(-c4ccccc4)ccc3-n3nncc3C2)c1,.,.,-108*,.,.
COc1ccc(CN(Cc2cccn2C)S(=O)(=O)c2cccc(C(F)(F)F)c2)cc1,20,12µM*,-32,?,10
O=[N+]([O-])c1ccccc1CNCCc1ccc(F)cc1,68*,.,7,61%,40*
COc1cccc(C(=O)Nc2ccc(S(=O)(=O)N3CCCCC3)cc2)c1OC,7,12µM*,18,5.2µM*,-2
COc1ccc(/C=C2\Sc3ccc(C(=O)NCC4CCCO4)cc3N(C)C2=O)cc1 (stereo not drawn),11,?,?,?,12*
COCCNC(=O)c1ccc2c(=O)n(CCOC)c(SCC(=O)c3c[nH]c4ccccc34)nc2c1,.,.,33,.,.
CCOC(=O)c1c(S(=O)(=O)NCC(=O)Nc2cccc(F)c2)c(C)n(C)c1C,-8,0%,14,-19%,-1
O=C(NC(=S)Nc1ccccc1N1CCCC1)c1ccco1,16,?,-13,?,2
CCN1CCN(c2ccc(S(=O)(=O)N3CCCCC3)cc2NC(=O)CCNC(C)=O)CC1,.,.,-23,.,.
COC(=O)C1=C(c2ccc3ccccc3c2)C[C@@H]2CC[C@H]1N2C(=O)NC(C)C,.,?,-63*,-18%,.
Cn1c(=O)c2c(ncn2CC(=O)OCC(=O)Nc2cc(Cl)ccc2Cl)n(C)c1=O,13,8%,-2,0%,5
O=C(NCc1cc(Cl)cc(Cl)c1)c1ccc2nc(COCCO)[nH]c2c1,.,.,-16,.,.
CC1(C)N=C(N)N=C(N)N1CCCCc1ccccc1,.,.,-98*,.,.
CCc1ccc2oc(-c3ccc(OC)cc3)cc(=Nc3c(C)n(C)n(-c4ccccc4)c3=O)c2c1,127*,-47%,?,?,63*
Cc1cc(C(=O)Nc2cc(C)on2)on1,16,33%,3,?,-3
CC(=O)O[C@@]12CO[C@@H]1C[C@@H](O)[C@@]1(C)C(=O)[C@H](O)C3=C(C)[C@@H](OC(=O)[C@H](O)[C@@H](NC(=O)c4ccccc4)c4ccccc4)C[C@@](O)([C@@H](OC(=O)c4ccccc4)C12)C3(C)C (stereo partly drawn),-5,?,?,0.046µM*,-3
CCCSc1nnc(NC(=O)Nc2ccccc2)s1,21,48%,-99*,-98%,19*
Cc1cc(Br)c(S(=O)(=O)NCc2ccncc2)cc1C,-6,-8%,-82*,?,-3
O=C(CSc1ncc2c(n1)-c1ccccc1N(Cc1ccc(Cl)cc1)S2(=O)=O)c1ccccc1,.,.,13,.,.
COc1ccc(C2=Nn3c(nnc3-c3ccc(OC)c(OC)c3)SC2)cc1,-9,.,.,.,-1
Cc1cc(C)c(OCC(=O)OCC(=O)N2c3ccccc3CC2C)c(C)c1 (stereo not drawn),.,8%,3,38%,.
OCCCNc1ncnc2sc(-c3ccccc3)cc12,2,0%,-36,8%,0
